# SENP6 inh: inhibitors of human SENP6 protease; actives 1.8% (n = 330,000); inhibition, % at 10 µM; Q9GZR1; Recombinant SENP6 catalytic domain, aminoluciferin luminescence;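 active = inhibition above about 50% at the single tested dose, limit read from the data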;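 note: plate controls were DMSO wells with enzyme for no effect and DMSO wells lacking enzyme for full effect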
# SENP8 block-1: inhibitors of human SENP8 protease; purified SENP8, Z-RLRGG-aminoluciferin cleavage, luminescence; Q96LD8; inhibition, % at 10 µM; actives 1.2% (n = 330,000); AID 2540; in the data active = inhibition above about 50%
# SENP7 inh: inhibitors of human SENP7 protease; actives 1.5% (n = 330,000); inhibition, % at 5 µM; Q9BQF6; recombinant SENP7, Z-RLRGG-aminoluciferin luminescence, 40 min; AID 434973;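 active = inhibition above about 50% at the single test dose, limit read from the data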;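 note: plate controls were DMSO with enzyme for no effect and no enzyme buffer wells for full effect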
# Target sequence (Q9BQF6 706-1050 limits assumed): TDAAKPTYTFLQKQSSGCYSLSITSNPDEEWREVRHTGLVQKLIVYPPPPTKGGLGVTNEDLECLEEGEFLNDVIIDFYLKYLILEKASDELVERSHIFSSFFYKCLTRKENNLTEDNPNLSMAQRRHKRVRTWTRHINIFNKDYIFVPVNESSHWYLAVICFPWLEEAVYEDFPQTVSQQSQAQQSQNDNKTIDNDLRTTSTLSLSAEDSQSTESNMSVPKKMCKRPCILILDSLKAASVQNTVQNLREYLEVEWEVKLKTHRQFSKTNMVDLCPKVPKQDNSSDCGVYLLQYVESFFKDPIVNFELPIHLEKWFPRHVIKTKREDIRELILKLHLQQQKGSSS
# SENP8 block-2: blocks human SENP8 cleavage of Nedd8 substrate; recombinant SENP8, Nedd8 substrate fluorescence; inhibition, % at 20 µM; actives 0.64% (n = 360,000); in the data active = inhibition mostly above about 40%, no sharp cut-off; inactive = mostly below about 27%
# LGR2 inh: blocks bursicon-induced cAMP signaling via Drosophila LGR2; HEK293 LGR2, CRE-luciferase, bursicon-stimulated, 4 h; inhibition, % at 9.99 µM; actives 0.35% (n = 380,000); AID 720647;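 active = drop in luminescence signal, shown as inhibition above about 50% in the replicate tests, limit read from the data, passing the limit was not always enough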;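 note: agonist challenge used bursicon conditioned medium at about half maximal strength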
# HSP90 inh: inhibitors of HSP90 luciferase refolding in rabbit reticulocyte lysate; actives 0.91% (n = 290,000); inhibition, % at 5.6 µM; luciferase refolding luminescence, 3 h; AID 1789;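 active = inhibition above the screen-wide mean plus 3 SD, computed separately per campaign, cut at about 16% in these data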;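 note: 0% = DMSO wells and 100% = 60 µM geldanamycin wells; inhibitors lower the luminescence because luciferase stays unfolded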
# SENP8 conf: human SENP8 inhibition, confirmed. Recombinant SENP8, Z-RLRGG-aminoluciferin luminescence, 60 min. AID 488912. actives 40% (n = 6,200). inhibition, % at 12.5 µM. shares compounds with SENP7 inh;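 active = mean inhibition across replicates above about 50%, limit read from the data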
# SENP6 conf: human SENP6 inhibition, confirmed; inhibition, % at 12.5 µM; actives 58% (n = 6,200); recombinant SENP6, Z-RLRGG-aminoluciferin luminescence; shares compounds with SENP7 inh
# SENP7 confirm: confirmation of human SENP7 protease inhibitors; AID 488917; actives 69% (n = 6,200); recombinant SENP7, Z-RLRGG-aminoluciferin luminescence, 40 min; inhibition, % at 12.5 µM; shares compounds with SENP7 inh
# Casp3 SENP sel: inhibits human caspase-3 in SENP selectivity test | shares compounds with SENP7 inh | purified caspase-3, Z-DEVD-aminoluciferin luminescence, 60 min | inhibition, % at 12.5 µM | actives 60% (n = 6,200) | AID 488918;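 active = mean inhibition above about 50%, limit read from the data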;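 note: plate controls were enzyme with DMSO for no effect and wells without caspase-3 for full effect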
# Target sequence (P42574 28-227 limits assumed): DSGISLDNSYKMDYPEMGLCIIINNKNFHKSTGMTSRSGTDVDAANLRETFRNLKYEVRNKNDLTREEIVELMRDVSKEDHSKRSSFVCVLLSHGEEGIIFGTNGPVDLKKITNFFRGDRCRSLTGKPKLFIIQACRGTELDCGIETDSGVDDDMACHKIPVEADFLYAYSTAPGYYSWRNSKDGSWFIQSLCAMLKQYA
# SENP luc ctr: interferes with luciferase luminescence in SENP counter-screen | shares compounds with SENP7 inh | Pre-incubated SENP8/Z-RLRGG-aminoluciferin, luciferase luminescence interference | inhibition, % at 12.5 µM | actives 39% (n = 6,200) | AID 488919;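 active = mean inhibition above about 50% when retested at one dose, limit read from the data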;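 note: plate controls were DMSO wells with completed reaction for no effect and substrate without enzyme for full effect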
# * marks the source's active call; other numbers are inactive results; nt = no result shown. Sampled rows, rich in hits. Any-hit rate of the full collection: about 2.3%.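 Rule for the calls, unless noted: active = mean inhibition above about 50% in the one-dose retest (limit read from the data); inactive = the rest.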
SMILES,SENP6 inh,SENP8 block-1,SENP7 inh,SENP8 block-2,LGR2 inh,HSP90 inh,SENP8 conf,SENP6 conf,SENP7 confirm,Casp3 SENP sel,SENP luc ctr
C[C@H]1CN([C@@H](C)CO)C(=O)c2cccc(NC(=O)C3CCCCC3)c2O[C@H]1CN(C)CC1CC1,nt,nt,nt,nt,-2,nt,nt,nt,nt,nt,nt
COc1ccccc1NC(=S)NNC(=O)c1ccccc1Br,75*,46,71*,-13,-34,-5,21,16,15,6,15
Nc1c(C(=O)N/N=C/c2cccnc2)cnn1-c1ccccc1,8,-3,10,10,-16,-3,nt,nt,nt,nt,nt
Cc1[nH]n(C(N)=S)c(=O)c1N=Nc1cc(-c2ccc(Br)cc2)[nH]n1,69*,55*,18,30,-10,13,-7,1,-6,-4,12
Cc1ccc(S(=O)(=O)N(C)C[C@H]2Oc3ccc(NS(C)(=O)=O)cc3CC(=O)N([C@H](C)CO)C[C@H]2C)cc1,nt,nt,nt,nt,12,nt,nt,nt,nt,nt,nt
O=C(Nc1ccc(Br)cn1)c1ccc2ccccc2c1,-1,-11,61*,0,-39,1,-9,-7,-2,8,3
COc1ccccc1NC(=O)Nc1ccc(-n2ccc(C(F)(F)F)n2)cc1,80*,73*,82*,14,-87,-4,76*,82*,93*,44,69*
Cc1nc(Nc2nc3ccccc3o2)nc(C)c1C,58*,47,63*,13,nt,7,8,52*,87*,80*,20
COc1cccc(C(=O)Nc2cc(Cl)c(O)c(Cl)c2)c1,71*,55*,59*,8,-16,-1,64*,64*,89*,85*,68*
COc1ccc2nc(NC(=O)CSc3cn[nH]n3)sc2c1,50*,11,7,-5,-15,0,31,28,65*,62*,60*
CC1CCCN(c2ncnc3c2cnn3-c2ccccc2)C1 (stereo not drawn),64*,62*,42,0,84*,nt,4,40,68*,43,53*
Cc1noc(C)c1NC(=O)N(C)C[C@H]1Oc2ccc(NS(C)(=O)=O)cc2CC(=O)N([C@@H](C)CO)C[C@H]1C,nt,nt,nt,nt,7,nt,nt,nt,nt,nt,nt
CN(C)CC(=O)N[C@H]1C=C[C@@H](CC(=O)NCCN2CCCCC2)O[C@H]1CO,nt,nt,nt,nt,-10,nt,nt,nt,nt,nt,nt
N#Cc1ccsc1NC(=O)CSc1nnnn1-c1ccc(O)cc1,52*,35,18,10,-27,4,33,25,61*,34,33
O=C(N/N=C/c1cccs1)c1[nH]ncc1Br,76*,50,76*,9,-64,1,61*,58*,86*,90*,68*
CC1=NN(c2nc(-c3ccc(C)cc3)cs2)C(=O)C1N=Nc1cccc(C)c1 (stereo not drawn),69*,8,-2,35,-64,3,-2,16,-9,16,52*
CC1(C)CC(=O)c2sc(NC(=O)c3cccs3)nc2C1,80*,52*,66*,-57,nt,5,63*,64*,88*,87*,44
Cc1cc(C)n(CCc2nc(-c3ccc(-c4ccccc4)cc3)cs2)n1,83*,19,80*,4,-50,1,27,50,68*,36,21
Cc1ccc(-n2nc3ccc(NC(=O)C(C)C)cc3n2)cc1,76*,39,80*,-376,-104,2,-15,-1,40,5,-3
O=C(NN=Cc1c(O)ccc2ccccc12)C1CC1,nt,nt,nt,-5,16,nt,nt,nt,nt,nt,nt
Cc1ccc(O)c(/C=N/NC(=O)c2[nH]ncc2Br)c1,77*,89*,93*,11,-61,-2,25,21,39,38,42
CC(=O)c1sc(NC(=O)c2oc3ccc(F)cc3c2C)nc1C,45,57*,80*,-469,-39,nt,37,39,17,50*,16
C/C=C/c1ccc([C@@H]2[C@H](CO)N(CCC(F)(F)F)C23CN(C(=O)CN(C)C)C3)cc1,nt,nt,nt,nt,-2,nt,nt,nt,nt,nt,nt
CC=Cc1ccc2n(c1=O)C[C@@H]1[C@@H](CO)[C@H](C(=O)NCC3CC3)[C@H]2N1CCC (mixture of isomers),nt,nt,nt,nt,-7,nt,nt,nt,nt,nt,nt
CC/C(=N/Nc1ccccc1C)c1cnnc(SC)n1,27,0,7,11,nt,-4,nt,nt,nt,nt,nt
SMILES,SENP6 inh,SENP8 block-1,SENP7 inh,SENP8 block-2,LGR2 inh,HSP90 inh,SENP8 conf,SENP6 conf,SENP7 confirm,Casp3 SENP sel,SENP luc ctr
Cc1ccc(-c2nc3ccccc3s2)cc1NC(=S)NC(=O)c1ccccc1,18,13,-4,-261,nt,1,nt,nt,nt,nt,nt
O=C1c2ccccc2C(=O)N1/N=C/c1ccc(O)c(O)c1,66*,51*,46,12,10,-3,6,41,82*,70*,64*
CN1C(=O)c2cc(NC(=O)c3ccccc3)ccc2OC[C@H]2O[C@@H](CC(=O)NC3CCCC3)CC[C@H]21,nt,nt,nt,nt,-5,nt,nt,nt,nt,nt,nt
CCC(=O)N1C[C@H](C)[C@@H](OC)CN(C)C(=O)c2cc(NC(=O)NC(C)C)ccc2OC[C@@H]1C,nt,nt,nt,nt,-4,nt,nt,nt,nt,nt,nt
O=C(CSc1ccc(-c2nc3ccccc3[nH]2)cn1)Nc1ccc(S(=O)(=O)NC2CC2)cc1,85*,71*,72*,-264,-34,0,82*,48,98*,56*,86*
CN(C)c1ccc(C=c2c3ccccc3n3c2cc(-c2ccc(Cl)cc2)[n+]3C)cc1,nt,nt,nt,-391,29,nt,nt,nt,nt,nt,nt
COc1cccc2cc(-c3nnc(-c4ccccc4)o3)c(=O)oc12,92*,74*,90*,-223,11,4,0,2,3,5,10
CN(C)CC(=O)N[C@@H]1CC[C@H](CCNC(=O)C2CCCC2)O[C@@H]1CO,nt,nt,nt,nt,0,nt,nt,nt,nt,nt,nt
CC(=O)Oc1ccc(NC(=O)Cc2ccccc2)cc1,-9,-10,-3,12,-6,-2,nt,nt,nt,nt,nt
COc1ccccc1Nc1ncccc1C(=O)O,-9,-10,-5,13,nt,0,nt,nt,nt,nt,nt
